The record followed here is PubChem BioAssay.

Each structure is given as a SMILES string. Values joined by “and” are separate entries in the source; they are usually repeats but may differ in a detail not shown here. Equal values may be shown once. Inconclusive results are not listed. Active and inactive are the calls of the source.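 Rule for the calls, unless noted: active = normalized viability below 100% at a tested concentration; inactive = the rest.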

A short description of experiment [1]: growth inhibition of DIPG glioma cells, dose response, cell-based, SU-DIPG-XIII, MIPE4.0, CellTiter-Glo, qHTS (AID 1347061; cut-off not given, nearly all actives have AC50 up to about 37 µM;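 note: cells exposed to compound for 48 hours before readout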). Conditions: SU-DIPG-XIII viability, CellTiter-Glo ATP luminescence. (Cellular ATP, detected with luciferase, serves as a proxy for viable cell number.)
A short description of experiment [2]: growth inhibition of DIPG glioma cells, dose response, cell-based, JHH-DIPG-1, MIPE4.0, CellTiter-Glo, qHTS (AID 1347062; cut-off not given, nearly all actives have AC50 up to about 27 µM;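 for AC50: cells exposed to compound for two days before readout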). Conditions: JHH-DIPG-1 viability, CellTiter-Glo ATP luminescence.
Experiment [3] is described as follows: SU-DIPG-VI glioma cell viability, MIPE4.0 library, CellTiter-Glo luminescence, qHTS (AID 1347066; cut-off not given, nearly all actives have AC50 up to about 30 µM;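 note: cells exposed to compound for 48 hours before readout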). The conditions noted are these: CellTiter-Glo ATP luminescence.
The nature of experiment [4]: viability loss in pontine glioma line – cell-based, SU-DIPG-XXV, MIPE5.0, CellTiter-Glo, qHTS, dose response (AID 1347065; cut-off not given, nearly all actives have AC50 up to about 26 µM;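 note: cells exposed to compound for 48 hours before ATP readout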). The conditions noted are these: CellTiter-Glo ATP luminescence.
Experiment [5] is described as follows: SU-DIPG-XXV glioma cell viability, MIPE5.0 library, qHTS (AID 1347068; cut-off not given, nearly all actives have IC50 up to about 30 µM). A general note: In qHTS, concentration-response curves come from the screen itself.
Experiment [6] can be described thus: sensitizers of A549 cells to miR-34 induction, primary screen, imaging, A549 dox-inducible miR-34, nuclei and caspase counts (AID 1347080;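 active = compounds whose cell count with miR-34 switched on is under 0.7 times the count with it off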). The conditions noted are these: A549 miR-34 inducible, Hoechst nuclei count, 48 h.
Experiment [7] can be described thus: survival rescue of mitochondrial mutant cells in low glucose, primary screen, MELAS cybrids, Rieske KO mouse fibroblasts, CellTiter-Glo (AID 1508586;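 active = mean z-score across replicates of 1.96 or higher in either the MELAS or the Rieske mutant cell line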;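 note: z relative to plate mean and SD of compound and empty wells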).
Experiment [8] can be described thus: ovarian cancer cell viability with rucaparib, profiling panel, oncology-focused library, rucaparib conditional (AID 1508598). The conditions noted are these: patient-derived ovarian cancer cells, CellTiter-Glo viability, 144 h, stronger effect = lower value.
Experiment [9] is described as follows: JHH-DIPG-1 glioma cell viability, MIPE5.0 library, CellTiter-Glo luminescence, qHTS (AID 1347067; cut-off not given, nearly all actives have AC50 up to about 26 µM;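 note: cells exposed to compound for 48 hours before readout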). The conditions noted are these: JHH-DIPG-1 glioma viability, CellTiter-Glo ATP luminescence.
Experiment [10] is described as follows: modifiers of HSF1 nuclear foci, imaging, Selleck Cancer Library (AID 1347162; in the data active = plate-normalised HSF1 focus index below about 0.46). The conditions noted are these: human cells, at 10 µM; SSMD: measured here: HSF1 foci SSMD mean; cell count: measured here: cell number; plate-normalised HSF1 focus index: stronger effect = lower value.
The mark [11] stands for this setting: stronger effect = lower value, cell number ratio, induced over uninduced.
The mark [12] stands for this setting: measured here: relative caspase fold change +Dox/-Dox.
Where [13] appears, read: measured here: total cells with miR-34 induction, stronger effect = lower value.
[14] abbreviates: measured here: total cells without miR-34 induction.
[15] abbreviates: MELAS cybrid survival, CellTiter-Glo 48 h, stronger effect = higher value.
The mark [16] stands for this setting: Rieske KO mouse fibroblast survival, CellTiter-Glo 72 h.

A word on the AC50: it is the concentration giving half of the maximal activity seen. The viability is a read-out of living cells in per cent, often relative to untreated cells.

With `COc1cc(N2CCN(C)CC2)ccc1Nc1nc(N)c(C(=O)c2c(Cl)cccc2Cl)s1`, the compound was classed as inactive in [1], in experiment [2] and in experiment [3].

Turning to `Clc1cc(Cl)cc(CNc2ncncc2-c2ccc3c(c2)OCO3)c1`, the compound was called inactive in [1], in [2] and in [3].

On to `Cc1cccc(Nc2nc(-c3ccncc3)cs2)c1`, for which the outcome in experiment [1], in experiment [3] and in [5] was inactive. The half-maximal activity concentration (AC50) in [2] and in [4] was 20.9 µM (active) in each case. Also, the fold change in experiment [6] (setting [11]) was 0.988 (inactive) and 0.935 (inactive); in experiment [6] (setting [12]), 0.542 and 0.911. Moreover, the cell count was 4770 and 4650 in experiment [6] (setting [13]); 4820 and 4970 in [6] (setting [14]). Moreover, the values for the z-score in experiment [7] (setting [15]) and in experiment [7] (setting [16]) were -0.247 (inactive) and 1.01, respectively. Moreover, the viability in experiment [8] (at 0.000305 µM, OCI-C5x cells, with rucaparib 10 µM, 100% = cells with rucaparib alone) was 109% (inactive); in [8] (at 0.000305 µM, OCI-C5x cells, without rucaparib), 111% (inactive); in experiment [8] (at 0.000305 µM, OCI-P5x cells, with rucaparib 20 µM, 100% = cells with rucaparib alone), 88.3% (active); in [8] (at 0.000305 µM, OCI-P5x cells, without rucaparib), 86.6% (active); in experiment [8] (at 0.00122 µM, OCI-C5x cells, with rucaparib 10 µM, 100% = cells with rucaparib alone), 108% (inactive); in experiment [8] (at 0.00122 µM, OCI-C5x cells, without rucaparib) it was 108% (inactive). Also, the viability in [8] (at 0.00122 µM, OCI-P5x cells, with rucaparib 20 µM, 100% = cells with rucaparib alone) was 95.8% (active); in experiment [8] (at 0.00122 µM, OCI-P5x cells, without rucaparib), 93.7% (active); in [8] (at 0.00488 µM, OCI-C5x cells, with rucaparib 10 µM, 100% = cells with rucaparib alone) it was 114% (inactive); in experiment [8] (at 0.00488 µM, OCI-C5x cells, without rucaparib), 106% (inactive); in experiment [8] (at 0.00488 µM, OCI-P5x cells, with rucaparib 20 µM, 100% = cells with rucaparib alone) it was 75.1% (active); in experiment [8] (at 0.00488 µM, OCI-P5x cells, without rucaparib), 94.9% (active). In addition, the viability was 112% (inactive) in experiment [8] (at 0.0195 µM, OCI-C5x cells, with rucaparib 10 µM, 100% = cells with rucaparib alone); 112% (inactive) in experiment [8] (at 0.0195 µM, OCI-C5x cells, without rucaparib); 110% (inactive) in experiment [8] (at 0.0195 µM, OCI-P5x cells, with rucaparib 20 µM, 100% = cells with rucaparib alone); 89.5% (active) in experiment [8] (at 0.0195 µM, OCI-P5x cells, without rucaparib); 107% (inactive) in experiment [8] (at 0.0781 µM, OCI-C5x cells, with rucaparib 10 µM, 100% = cells with rucaparib alone); 108% (inactive) in experiment [8] (at 0.0781 µM, OCI-C5x cells, without rucaparib). Further, the viability was 102% (inactive) in [8] (at 0.0781 µM, OCI-P5x cells, with rucaparib 20 µM, 100% = cells with rucaparib alone); 101% (inactive) in [8] (at 0.0781 µM, OCI-P5x cells, without rucaparib); 115% (inactive) in experiment [8] (at 0.313 µM, OCI-C5x cells, with rucaparib 10 µM, 100% = cells with rucaparib alone); 106% (inactive) in [8] (at 0.313 µM, OCI-C5x cells, without rucaparib); 104% (inactive) in [8] (at 0.313 µM, OCI-P5x cells, with rucaparib 20 µM, 100% = cells with rucaparib alone); 95.3% (active) in experiment [8] (at 0.313 µM, OCI-P5x cells, without rucaparib). Further, the viability in [8] (at 1.25 µM, OCI-C5x cells, with rucaparib 10 µM, 100% = cells with rucaparib alone) was 129% (inactive); in experiment [8] (at 1.25 µM, OCI-C5x cells, without rucaparib) it was 115% (inactive); in experiment [8] (at 1.25 µM, OCI-P5x cells, with rucaparib 20 µM, 100% = cells with rucaparib alone), 101% (inactive); in experiment [8] (at 1.25 µM, OCI-P5x cells, without rucaparib) it was 98.4% (active); in [8] (at 5 µM, OCI-C5x cells, with rucaparib 10 µM, 100% = cells with rucaparib alone), 157% (inactive); in [8] (at 5 µM, OCI-C5x cells, without rucaparib) it was 136% (inactive). In addition, the viability was 82.2% (active) in experiment [8] (at 5 µM, OCI-P5x cells, with rucaparib 20 µM, 100% = cells with rucaparib alone) and 110% (inactive) in experiment [8] (at 5 µM, OCI-P5x cells, without rucaparib).

In the case of `O=C(OCC#CCSc1nnc(-c2cccc3ccccc23)o1)c1cc2ccccc2s1`, the outcome in experiment [1], in experiment [2] and in [3] was inactive.

With `CCOC(=O)N[C@@H]1CC[C@@H]2[C@@H](C1)C[C@H]1C(=O)O[C@H](C)[C@H]1[C@H]2/C=C/c1ccc(-c2cccc(F)c2)cn1`, the compound was classed as inactive in experiment [1], in experiment [2], in experiment [3], in experiment [9] and in experiment [5].

On to `CCCCn1c(=O)n(Cc2ccccc2F)c(=O)c2[nH]c(Cc3ccc(NC(C)=O)cc3)nc21`, for which the compound was called inactive in experiment [1], in [2], in experiment [3], in experiment [9] and in [5]. The SSMD in [10] turned out to be 3.98. The compound also gave a cell count in experiment [10] of 6960. Besides, the plate-normalised HSF1 focus index in [10] was 1.24 (inactive).

Turning to `COc1cc2c(cc1OC)CN(CCc1ccc(NC(=O)c3cc(OC)c(OC)cc3NC(=O)c3cnc4ccccc4c3)cc1)CC2`, the AC50 in experiment [1] is 20.9 µM (active). In addition, the outcome in [2], in [4], in experiment [9] and in experiment [5] was inactive. Moreover, the fold change in experiment [6] (setting [11]) was 0.948 (inactive); in experiment [6] (setting [12]), 0.402. The figures for the cell count in experiment [6] (setting [13]) and in [6] (setting [14]) were 8470 and 8940, respectively. Also, the z-score in experiment [7] (setting [15]) was -0.604 (inactive); in experiment [7] (setting [16]), 0.309.
